Experimental data as given in PubChem BioAssay (Tox21).
Where “and” joins values, the source holds several entries; their conditions need not be identical. Equal values may be shown once. Results filed as inconclusive are left out. Entries that show only a call come without a potency. The source holds several records for some structures; these can differ, active in one and inactive in another. Calls of active or inactive are those of the source. Unless noted, calls follow the shape of the dose curve; as a rule, active = well fitted curve in the direction sought with a large enough effect in the repeat runs; inconclusive = weak or mixed curves; inactive = no such curve, though single readings can be large; an effect the other way counts as inactive or inconclusive.

What was measured:
[1] = A CellTox Green Cytotoxicity Assay to monitor cytotoxicity in HEK293 cells - 32 hour (AID 1224881); also: nearly all actives have a fitted effect of over 40% in size
Summary of the method: (§1)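 Seeding of HEK293 cells together with cytotoxicity dye preceded a 5 h incubation at 37 C/5% CO2. Test compounds in DMSO were then added and fluorescence monitored across 40 h.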

[2] = A CellTox Green Cytotoxicity Assay to monitor cytotoxicity in HepG2 cells - 32 hour (AID 1224883); also: nearly all actives have a fitted effect of over 50% in size
Summary of the method: (§2)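 Nonlytic assay: viable cells exclude the dye, so fluorescence scales with cell death. HepG2 at 600 cells/well, compounds added after 5 h, signal read across 40 h.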

[3] = qHTS RealTime-Glo MT Cell Viability Assay in HepG2 cells - 16 hour (AID 1224885); also: nearly all actives have a fitted effect of over 50% in size
Summary of the method: (§3)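 Real-time, nonlytic viability: 600 HepG2 cells/well mixed with NanoLuc enzyme plus prosubstrate; 5 h settle, compound (DMSO) added by pintool; luminescence monitored over 40 h at 37 C.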

[4] = qHTS RealTime-Glo MT Cell Viability Assay in HEK293 cells - 8 hour (AID 1224887); also: top concentration of the series differs between compounds; nearly all actives have a fitted effect of over 50% in size
Summary of the method: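 Tox21 screen in HEK293 using RealTime-Glo MT chemistry, with cells and reagent co-dispensed. Luminescence proportional to viable cell number was captured at intervals during 40 h compound exposure at 37 C.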

[5] = qHTS RealTime-Glo MT Cell Viability Assay in HepG2 cells - 0 hour (AID 1224889); also: nearly all actives have a fitted effect of over 50% in size
Summary of the method: as §3

[6] = A CellTox Green Cytotoxicity Assay to monitor cytotoxicity in HepG2 cells - 8 hour (AID 1224890); also: nearly all actives have a fitted effect of over 45% in size
Summary of the method: as §2

[7] = qHTS assay to identify small molecule antagonists of the estrogen receptor alpha (ER-alpha) signaling pathway using the BG1 cell line in the presence of 0.1 nM 17-beta-estradiol - cell viability counter screen (AID 1259241); also: nearly all actives have a fitted effect of over 40% in size
Summary of the method: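 VM7Luc4E2 cells (endogenous full-length ER-alpha, 4xERE-luciferase), cultured 5 days in charcoal-stripped serum, exposed to compounds with 0.1 nM 17beta-estradiol (final) for 22 hr at 37C. Viability read in same wells as live-cell protease fluorescence after 30 min.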

[8] = qHTS assay to identify small molecule antagonists of the androgen receptor (AR) signaling pathway using the MDA cell line in the presence of 0.5 nM R1881 - cell viability counter screen (AID 1259242); also: nearly all actives have a fitted effect of over 45% in size
Summary of the method: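 R1881 at 0.5 nM final stimulated MDA-kb2 cells during 16 hr compound treatment at 37C. Cytotoxicity read: CellTiter-Fluor fluorescence after 30 min.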

[9] = qHTS assay to identify small molecule HDAC inhibitors (AID 1259364);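 also: wild-type HCT-116 cells with endogenous class I/II HDAC activity; top concentration of the series differs between compounds; nearly all actives have a fitted effect of over 45% in size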
Summary of the method: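 Relative class I and II HDAC activity is taken from the luminogenic signal in HCT-116 cells, with compound exposure 2 hr and reagent development 30 min at room temperature.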

[10] = qHTS assay to identify small molecule HDAC inhibitors - cell viability counter screen (AID 1259365)
Summary of the method: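 Wild-type HCT-116 cells, 1,500/well, cultured overnight, then compound-treated 2 h at 37 C. Viability measured as ATP luminescence with CellTiter-Glo after 30 min at room temperature.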

[11] = qHTS assay to identify small molecule agonists of the sonic hedgehog signaling (Shh) pathway - cell viability counter screen (AID 1259366); also: nearly all actives have a fitted effect of over 50% in size
Summary of the method: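 NIH/3T3-derived Gli1-Luc reporter cells, 2,000 per well, received compound after 4 h and were treated about 23 h at 37C. Viability measured in the same wells by CellTiter-Fluor fluorescence after 1 h.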

[12] = qHTS assay to identify small molecule antagonists of the sonic hedgehog signaling (Shh) pathway - cell viability counter screen (AID 1259367); also: nearly all actives have a fitted effect of over 55% in size; also: potency is read from the fitted curve at half-maximal effect
Summary of the method: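 Seed 3T3 Gli1-Luc cells at 2,000 per well; incubate 4 hr; add compound in DMSO, then conditioned medium; incubate at 37C with 5% CO2; add CellTiter-Fluor after 23 hr; read fluorescence 1 hr later.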

[13] = qHTS assay to identify small molecule agonists of the sonic hedgehog signaling (Shh) pathway (AID 1259368; calls by dose curve;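 also: NIH/3T3-derived 3T3Gli1-Luc cells carrying a stable Gli1-driven firefly luciferase reporter; series mostly up to about 92 µM; nearly all actives have a fitted effect of over 15% in size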)
Summary of the method: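 Mouse fibroblast (NIH/3T3) reporter cells with stably integrated Gli1-Luc were treated 24 hr with compound; firefly luciferase luminescence served as the read-out.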

[14] = A CellTox Green Cytotoxicity Assay to monitor cytotoxicity in HepG2 cells - 0 hour (AID 1224882); also: nearly all actives have a fitted effect of over 35% in size
Summary of the method: as §2

[15] = qHTS RealTime-Glo MT Cell Viability Assay in HEK293 cells - 24 hour (AID 1224886)
Summary of the method: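 Cells + reagent dispensed (600 cells/well, HEK293) → 5 h at 37 C/5% CO2 → 23 nL compound in DMSO pinned → 40 h at 37 C → luminescence read at 0, 8, 16, 24, 32, 40 h.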

[16] = A CellTox Green Cytotoxicity Assay to monitor cytotoxicity in HEK293 cells - 16 hour (AID 1224888); also: nearly all actives have a fitted effect of over 35% in size
Summary of the method: as §1

[17] = A CellTox Green Cytotoxicity Assay to monitor cytotoxicity in HEK293 cells - 8 hour (AID 1224884); also: nearly all actives have a fitted effect of over 35% in size
Summary of the method: as §1

[18] = molecular target: Androgen receptor (Homo sapiens) (UniProt P10275); test: qHTS assay to identify small molecule antagonists of the androgen receptor (AR) signaling pathway using the MDA cell line in the presence of 0.5 nM R1881 (AID 1259243); also: nearly all actives have a fitted effect of over 50% in size
Summary of the method: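 We exposed MDA-kb2 cells to compounds under 0.5 nM R1881 stimulation for 16 hr at 37C and quantified MMTV-driven luciferase by luminescence.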

Sequence of Androgen receptor (Homo sapiens) (P10275 whole entry, looked up): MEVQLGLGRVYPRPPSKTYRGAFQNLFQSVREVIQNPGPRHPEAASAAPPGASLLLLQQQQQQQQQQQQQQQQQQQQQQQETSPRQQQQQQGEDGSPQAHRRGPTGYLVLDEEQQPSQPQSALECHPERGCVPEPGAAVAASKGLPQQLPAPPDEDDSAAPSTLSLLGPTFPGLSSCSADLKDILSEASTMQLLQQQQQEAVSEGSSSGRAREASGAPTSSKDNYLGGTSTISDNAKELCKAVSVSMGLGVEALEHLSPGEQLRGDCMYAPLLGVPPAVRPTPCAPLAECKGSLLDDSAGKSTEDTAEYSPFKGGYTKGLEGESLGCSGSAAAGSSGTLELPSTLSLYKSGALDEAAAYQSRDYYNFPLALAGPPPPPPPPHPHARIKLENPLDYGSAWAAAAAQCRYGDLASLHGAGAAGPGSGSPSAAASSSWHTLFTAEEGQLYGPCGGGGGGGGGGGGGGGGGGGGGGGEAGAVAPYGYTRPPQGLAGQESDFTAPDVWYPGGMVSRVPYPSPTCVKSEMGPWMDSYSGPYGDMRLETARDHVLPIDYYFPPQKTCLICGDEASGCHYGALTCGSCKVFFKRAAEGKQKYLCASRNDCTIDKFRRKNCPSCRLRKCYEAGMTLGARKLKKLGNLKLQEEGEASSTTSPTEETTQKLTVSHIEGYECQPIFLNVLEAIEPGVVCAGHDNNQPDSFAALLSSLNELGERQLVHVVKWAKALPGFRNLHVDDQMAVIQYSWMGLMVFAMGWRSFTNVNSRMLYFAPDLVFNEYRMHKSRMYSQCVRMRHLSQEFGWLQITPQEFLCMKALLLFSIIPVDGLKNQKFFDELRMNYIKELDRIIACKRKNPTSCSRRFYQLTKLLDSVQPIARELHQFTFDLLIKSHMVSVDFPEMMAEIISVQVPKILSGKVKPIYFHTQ

COc1ccccc1[N+](=O)[O-]
Potency [1]: inactive | Potency [2]: inactive | Potency [3]: inactive | Potency [4]: inactive | Potency [5]: inactive | Potency [6]: inactive | Potency [7]: inactive | Potency [8]: inactive | Potency [9]: inactive | Potency [10]: inactive | Potency [11]: inactive | Potency [12]: inactive | Potency [13]: inactive

CC(=O)OCc1ccc2c(c1)OCO2
Potency [1]: inactive | Potency [14]: inactive | Potency [2]: inactive | Potency [3]: inactive | Potency [15]: inactive | Potency [4]: inactive | Potency [5]: inactive | Potency [6]: inactive | Potency [7]: inactive | Potency [8]: inactive | Potency [9]: inactive | Potency [10]: inactive | Potency [11]: inactive | Potency [12]: inactive | Potency [13]: inactive

C=C1C[C@]23C[C@@]1(O)CC[C@H]2[C@@]12C=C[C@H](O)[C@@](C)(C(=O)O1)[C@H]2[C@@H]3C(=O)O
Potency [1]: inactive | Potency [14]: inactive | Potency [2]: inactive | Potency [3]: inactive | Potency [15]: inactive | Potency [4]: inactive | Potency [16]: inactive | Potency [5]: inactive | Potency [6]: inactive | Potency [7]: inactive | Potency [8]: inactive | Potency [9]: inactive | Potency [10]: inactive | Potency [11]: inactive | Potency [12]: inactive | Potency [13]: inactive

O=C1OC(=O)c2c(Cl)c(Cl)c(Cl)c(Cl)c21
Potency [1]: inactive | Potency [2]: inactive | Potency [3]: inactive | Potency [4]: inactive | Potency [5]: inactive | Potency [6]: inactive | Potency [7]: inactive | Potency [8]: inactive | Potency [9]: inactive | Potency [11]: inactive | Potency [12]: inactive | Potency [13]: inactive

Cc1ccc([N+](=O)[O-])cc1N
Potency [1]: inactive | Potency [2]: inactive | Potency [17]: inactive | Potency [3]: inactive | Potency [15]: inactive | Potency [4]: inactive | Potency [16]: inactive | Potency [5]: inactive | Potency [6]: inactive | Potency [7]: inactive | Potency [8]: inactive | Potency [9]: inactive | Potency [10]: inactive | Potency [11]: inactive | Potency [12]: inactive | Potency [13]: inactive

Cc1cccc(C)c1[N+](=O)[O-]
Potency [1]: inactive | Potency [14]: inactive | Potency [2]: inactive | Potency [3]: inactive | Potency [15]: inactive | Potency [4]: inactive | Potency [16]: inactive | Potency [5]: inactive | Potency [6]: inactive | Potency [7]: inactive | Potency [8]: inactive | Potency [9]: inactive | Potency [11]: inactive | Potency [12]: inactive and 48.6 µM (active) | Potency [13]: inactive

CC(C=O)Cc1ccc(C(C)(C)C)cc1 (stereo not drawn)
Potency [1]: inactive | Potency [2]: inactive | Potency [3]: inactive | Potency [15]: inactive | Potency [4]: inactive | Potency [5]: inactive | Potency [6]: inactive | Potency [7]: inactive | Potency [8]: inactive | Potency [18]: inactive | Potency [9]: inactive | Potency [10]: inactive | Potency [11]: inactive | Potency [12]: inactive | Potency [13]: inactive

COC(=O)OC
Potency [1]: inactive | Potency [14]: inactive | Potency [2]: inactive | Potency [3]: inactive | Potency [15]: inactive | Potency [4]: inactive | Potency [16]: inactive | Potency [5]: inactive | Potency [6]: inactive | Potency [7]: inactive | Potency [8]: inactive | Potency [9]: inactive | Potency [11]: inactive | Potency [12]: inactive | Potency [13]: inactive

Cc1ccncc1
Potency [1]: inactive | Potency [14]: inactive | Potency [2]: inactive | Potency [3]: inactive | Potency [15]: inactive | Potency [4]: inactive | Potency [16]: inactive | Potency [5]: inactive | Potency [6]: inactive | Potency [7]: inactive | Potency [8]: inactive | Potency [9]: inactive | Potency [10]: inactive | Potency [11]: inactive | Potency [12]: inactive | Potency [13]: inactive
